From PubChem BioAssay (NCATS)
Records with an inconclusive call do not appear. Active and inactive are the calls of the source. Unless noted, calls come from the whole dose curve; as a rule, active = well fitted curve in the direction sought with a large enough effect; inconclusive = small, poorly fitted or top-dose-only effect, or another doubt; inactive = no such curve, though single readings can be large; an effect the other way counts as inactive or inconclusive.

What was measured:
[1] = molecular target: Hexokinase-4 (Homo sapiens) + Glucokinase regulatory protein (Homo sapiens) (UniProt P35557+Q14397); assay: qHTS assay for inhibitors of recombinant human GCK-GKRP interaction: HTRF assay (AID 743207);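 note: 0% = DMSO with GCK present and -100% = DMSO wells lacking GCK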
Chain of Hexokinase-4 (Homo sapiens) + Glucokinase regulatory protein (Homo sapiens) (P35557 whole entry, looked up): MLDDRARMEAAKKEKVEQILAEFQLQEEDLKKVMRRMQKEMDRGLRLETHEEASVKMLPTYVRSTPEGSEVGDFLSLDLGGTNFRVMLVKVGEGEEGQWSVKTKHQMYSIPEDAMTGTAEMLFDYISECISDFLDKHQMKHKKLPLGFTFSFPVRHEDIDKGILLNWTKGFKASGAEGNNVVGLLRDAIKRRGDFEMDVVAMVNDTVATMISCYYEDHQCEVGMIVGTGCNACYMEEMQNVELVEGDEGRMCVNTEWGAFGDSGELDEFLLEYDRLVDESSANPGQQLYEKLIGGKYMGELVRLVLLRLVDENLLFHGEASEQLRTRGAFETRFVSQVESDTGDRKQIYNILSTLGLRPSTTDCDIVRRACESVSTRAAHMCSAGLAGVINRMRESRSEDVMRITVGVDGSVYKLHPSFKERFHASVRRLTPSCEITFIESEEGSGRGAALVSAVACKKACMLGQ
Chain of Hexokinase-4 (Homo sapiens) + Glucokinase regulatory protein (Homo sapiens) (Q14397 whole entry, looked up): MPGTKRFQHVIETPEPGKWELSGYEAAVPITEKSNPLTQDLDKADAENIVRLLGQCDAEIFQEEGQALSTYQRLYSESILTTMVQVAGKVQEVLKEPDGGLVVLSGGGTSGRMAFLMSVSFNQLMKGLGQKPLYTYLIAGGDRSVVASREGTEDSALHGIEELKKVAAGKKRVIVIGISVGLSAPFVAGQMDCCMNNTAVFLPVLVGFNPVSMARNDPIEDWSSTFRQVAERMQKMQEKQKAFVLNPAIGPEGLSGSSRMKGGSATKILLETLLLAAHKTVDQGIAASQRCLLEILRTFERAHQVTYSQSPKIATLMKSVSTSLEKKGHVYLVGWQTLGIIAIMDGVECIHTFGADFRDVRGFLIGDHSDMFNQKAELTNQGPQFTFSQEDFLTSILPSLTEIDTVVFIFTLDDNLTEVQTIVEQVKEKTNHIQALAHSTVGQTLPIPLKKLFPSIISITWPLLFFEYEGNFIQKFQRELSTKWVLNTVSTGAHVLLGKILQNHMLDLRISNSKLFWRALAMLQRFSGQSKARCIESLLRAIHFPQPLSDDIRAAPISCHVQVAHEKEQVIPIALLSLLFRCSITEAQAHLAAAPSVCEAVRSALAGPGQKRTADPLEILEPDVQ
Summary of the method: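 GST-GCK and FLAG-GKRP (5 nM each) were combined with 2 uM S6P in pH 7.1 Hepes/MgCl2/KCl/DTT buffer, then compound and anti-FLAG XL665/anti-GST K antibodies were added. After 60 min at room temperature, HTRF 665/615 nm emission was read.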

[2] = qHTS Assay for Identifying Gametocytocidal Compounds (AID 743244); note: potency is the fitted concentration of half-maximal effect;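 for max response: % is set by controls: 0 for no effect and ±100 for the full control effect; actives lower the fluorescent signal which means gametocytes are killed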; details: P. falciparum 3D7 stage III-V gametocytes, alamarBlue, 72 h; max response: stronger effect = lower value
Summary of the method: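 In this qHTS viability screen, late-stage 3D7 gametocytes are incubated with compound for 72 h, then with alamarBlue for 24 h; reduced resorufin fluorescence marks killing.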

[3] = qHTS assay for measurement of the activity of small molecule inhibitors on Zika virus induced Caspase-3 activity in human astrocytoma cells (AID 1224859);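 note: plate controls were ZIKV-infected untreated cells for no effect and uninfected cells for full effect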
Summary of the method: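 A cell-based luminescent caspase-3/7 assay used SNB-19 cells infected with ZIKV (2 FFU/cell) for 6 h following 1 h compound pretreatment.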

[4] = Natriuretic polypeptide receptor (hNpr1) antagonism - Pilot counterscreen GloSensor control cell line (AID 1347045; calls by dose curve; note: series mostly up to about 38 µM; % is set by controls: 0 for no effect and ±100 for the full control effect)
Summary of the method: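 Luminescence was read before and 20 min after adding 50 uM SNP, which stimulates soluble guanylyl cyclase. The HEK293 cells expressing the GloSensor cGMP sensor had been preloaded with 2% reagent for 2 h and treated with compound.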

[5] = molecular target: Atrial natriuretic peptide receptor 1 (Homo sapiens) (UniProt P16066); assay: Natriuretic polypeptide receptor (hNpr1) antagonism - Pilot screen (AID 1347049; calls by dose curve;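 note: agonist-evoked cGMP luminescence read 20 min after hNppA addition; series mostly up to about 58 µM; % is set by controls: 0 for no effect and ±100 for the full control effect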)
Chain of Atrial natriuretic peptide receptor 1 (Homo sapiens) (P16066 whole entry, looked up): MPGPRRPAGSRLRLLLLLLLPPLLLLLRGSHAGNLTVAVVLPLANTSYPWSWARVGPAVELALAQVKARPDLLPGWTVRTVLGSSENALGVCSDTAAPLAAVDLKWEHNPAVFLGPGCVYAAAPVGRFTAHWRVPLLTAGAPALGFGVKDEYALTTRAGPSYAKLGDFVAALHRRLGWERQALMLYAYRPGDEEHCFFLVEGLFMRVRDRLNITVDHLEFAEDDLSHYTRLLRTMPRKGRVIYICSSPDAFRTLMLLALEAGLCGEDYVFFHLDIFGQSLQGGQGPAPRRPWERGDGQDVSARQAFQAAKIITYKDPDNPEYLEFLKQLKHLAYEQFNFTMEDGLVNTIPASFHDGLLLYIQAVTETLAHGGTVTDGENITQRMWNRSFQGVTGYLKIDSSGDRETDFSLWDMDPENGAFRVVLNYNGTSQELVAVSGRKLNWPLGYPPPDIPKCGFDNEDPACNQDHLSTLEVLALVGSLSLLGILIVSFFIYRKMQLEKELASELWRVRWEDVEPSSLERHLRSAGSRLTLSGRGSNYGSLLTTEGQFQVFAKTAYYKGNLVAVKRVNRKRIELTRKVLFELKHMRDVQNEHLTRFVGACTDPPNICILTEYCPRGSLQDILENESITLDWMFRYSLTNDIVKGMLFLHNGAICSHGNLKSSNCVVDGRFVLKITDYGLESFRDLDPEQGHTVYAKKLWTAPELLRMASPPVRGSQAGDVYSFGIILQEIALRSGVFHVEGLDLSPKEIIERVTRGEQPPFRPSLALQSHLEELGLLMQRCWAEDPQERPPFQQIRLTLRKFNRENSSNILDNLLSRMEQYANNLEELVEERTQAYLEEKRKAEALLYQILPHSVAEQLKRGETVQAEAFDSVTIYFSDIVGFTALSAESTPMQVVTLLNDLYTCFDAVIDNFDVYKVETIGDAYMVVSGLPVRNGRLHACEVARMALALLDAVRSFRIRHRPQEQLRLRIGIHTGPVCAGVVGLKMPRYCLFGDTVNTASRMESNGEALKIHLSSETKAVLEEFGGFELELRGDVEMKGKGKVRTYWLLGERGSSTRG
Summary of the method: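 HEK293 cells co-expressing hNpr1 and the GloSensor pGS-40F cGMP luciferase sensor were preloaded with 2% GloSensor reagent for 2 h. Compounds were added for 30 min at room temperature, then cells were stimulated with 0.1 nM hNppA for 20 min before luminescence readout.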

[6] = molecular target: Atrial natriuretic peptide receptor 2 (Homo sapiens) (UniProt P20594); assay: Natriuretic polypeptide receptor (hNpr2) antagonism - Pilot subtype selectivity assay (AID 1347050; calls by dose curve; note: % is set by controls: 0 for no effect and ±100 for the full control effect)
Chain of Atrial natriuretic peptide receptor 2 (Homo sapiens) (P20594 whole entry, looked up): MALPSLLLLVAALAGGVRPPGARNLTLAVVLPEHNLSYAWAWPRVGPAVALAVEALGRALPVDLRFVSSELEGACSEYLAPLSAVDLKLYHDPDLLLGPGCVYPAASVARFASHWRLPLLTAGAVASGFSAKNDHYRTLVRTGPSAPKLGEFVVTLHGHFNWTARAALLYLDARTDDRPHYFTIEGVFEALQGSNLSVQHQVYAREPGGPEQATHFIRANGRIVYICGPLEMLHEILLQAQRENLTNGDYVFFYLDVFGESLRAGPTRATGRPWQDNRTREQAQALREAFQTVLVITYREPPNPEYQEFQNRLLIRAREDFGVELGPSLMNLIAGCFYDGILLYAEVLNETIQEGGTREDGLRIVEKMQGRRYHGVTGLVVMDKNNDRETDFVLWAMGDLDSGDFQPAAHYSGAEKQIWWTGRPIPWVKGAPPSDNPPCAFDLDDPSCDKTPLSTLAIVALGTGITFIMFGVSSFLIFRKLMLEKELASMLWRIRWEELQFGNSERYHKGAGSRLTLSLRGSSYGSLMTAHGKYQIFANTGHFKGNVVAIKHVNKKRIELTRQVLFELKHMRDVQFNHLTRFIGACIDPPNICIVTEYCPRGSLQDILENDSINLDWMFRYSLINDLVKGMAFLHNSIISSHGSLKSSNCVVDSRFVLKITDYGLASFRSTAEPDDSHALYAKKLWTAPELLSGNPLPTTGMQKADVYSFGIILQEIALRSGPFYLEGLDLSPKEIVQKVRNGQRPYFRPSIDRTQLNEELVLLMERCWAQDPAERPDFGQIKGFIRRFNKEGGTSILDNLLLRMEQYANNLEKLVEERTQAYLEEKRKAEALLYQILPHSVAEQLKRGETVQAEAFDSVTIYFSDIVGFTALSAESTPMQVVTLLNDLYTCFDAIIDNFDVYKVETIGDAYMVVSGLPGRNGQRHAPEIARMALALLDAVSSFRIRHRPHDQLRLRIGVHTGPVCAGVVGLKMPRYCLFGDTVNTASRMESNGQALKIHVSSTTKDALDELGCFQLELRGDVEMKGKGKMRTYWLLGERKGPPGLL
Summary of the method: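 cGMP-sensor HEK293/hNpr2 cells; 2% GloSensor reagent 2 h RT; compounds 30 min; baseline luminescence read; 1 nM hNppC agonist 20 min RT; final luminescence read by CCD camera. Antagonism = reduced post-agonist signal.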

[7] = qHTS assay to identify small molecule inhibitors of chordoma cells - UCH-1 (AID 1259355); note: nearly all actives have a fitted effect of over 55% in size; note: potency is the fitted concentration of half-maximal effect; series mostly up to about 46 µM
Summary of the method: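 Luminescent ATP read-out (CellTiter-Glo, 30min at room temperature) measured viability of UCH-1 cells exposed for 48hr to test drugs at 15 concentrations, co-dosed with a five-agent combination of auranofin, camptothecin, doxorubicin, rubitecan and topotecan.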

[8] = qHTS assay to identify small molecule inhibitors of chordoma cells - UCH-2 (AID 1259356); note: potency is the fitted concentration of half-maximal effect
[9] = NS1 protein of Zika virus - qHTS assay to identify small molecule inhibitors in human HEK 293 cells (AID 1347053);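 note: series mostly up to about 46 µM; plate controls were infected untreated cells for no effect and uninfected cells for full effect; nearly all actives have a fitted effect of over 55% in size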
Summary of the method: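 HEK 293 cells pretreated with compound for 1 h, then infected with ZIKV MR766 (MOI 0.5) for 24 h at 37 C. NS1 detected by TR-FRET with two anti-NS1 antibodies; normalized to uninfected (0%) and infected (100%) wells.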

[10] = P-glycoprotein substrates identified in KB-3-1 adenocarcinoma cell line, qHTS therapeutic library screen (AID 1346986);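 note: potency is the fitted concentration of half-maximal effect; potency is for cytotoxicity meaning loss of cell viability; nearly all actives have a fitted effect of over 60% in size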
Summary of the method: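 Resistance attributable to P-gp was assessed by comparing AC50 in KB-8-5-11 with parental KB-3-1 and by tariquidar reversal. Cells were exposed 72 h and viability read by CellTiter-Glo.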

[11] = P-glycoprotein substrates identified in KB-8-5-11 adenocarcinoma cell line, qHTS therapeutic library screen (AID 1346987); note: potency is the fitted concentration of half-maximal effect; nearly all actives have a fitted effect of over 65% in size
Summary of the method: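 Steps: plate 500 KB-8-5-11 cells/well in DMEM + 10% FCS (colchicine removed); pin compounds in dose-response; incubate 72 h, 37 degree C, 5% CO2; add CellTiter-Glo, 5 min; read luminescence.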

[12] = qHTS assay for cell viability of the p53RE-bla HCT-116 cell line (AID 743292); note: potency is the fitted concentration of half-maximal effect; nearly all actives have a fitted effect of over 55% in size
Summary of the method: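 After plating at 4,000 cells per well and a 5 h rest at 37 C, HCT-116 cells carrying p53RE-bla received test chemicals in DMSO. Sixteen hours later at 37 C, CellTiter-Glo was added and luminescence recorded following 30 min at room temperature.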

CCCn1c(C)c(C(=O)c2ccc3ccccc3c2)c2ccccc21
inactive: outcome [1] | max response [2] 6.14% | outcome [3] | Potency [4] | Potency [5] | Potency [6]

COc1ccc2c(c1)c(CCN1CCOCC1)c(C)n2C(=O)c1cccc(Cl)c1Cl
inactive: outcome [1] | max response [2] 23.8% | outcome [3] | Potency [4] | Potency [5] | Potency [6]

C[C@@H]1O[C@H](C[N+](C)(C)C)CS1
inactive: outcome [1] | max response [2] 20.1% | outcome [3] | Potency [4] | Potency [5] | Potency [6]

C=C[C@H]1CN2CC[C@H]1C[C@H]2[C@H](OC(=O)OCC)c1ccnc2ccc(OC)cc12
inactive: Potency [7] | Potency [8]

N[C@@H](CCl)C(=O)O
inactive: outcome [1] | max response [2] 3.64% | outcome [3] | Potency [4] | Potency [5] | Potency [6]

C=CCN1CC[C@]23c4c5ccc(O)c4O[C@H]2/C(=N/NC(=O)c2ccccc2)CC[C@@]3(O)[C@H]1C5
inactive: outcome [1] | max response [2] 8.77% | outcome [3] | Potency [4] | Potency [5] | Potency [6]

CN1CC[C@@]2(C)c3cc(O)ccc3N(C)C12 (some centres not stated)
active: Potency [2] 3.16 µM
inactive: outcome [1] | outcome [3] | Potency [5] | Potency [6] | outcome [9]

COc1ccc2c(c1)/C(=C/c1cnc[nH]1)C(=O)N2
active: Potency [10] 7.31 µM | Potency [11] 5.17 µM
inactive: outcome [1] | outcome [3] | Potency [4] | Potency [5] | Potency [6]

CC(=O)OCC1=C(C(=O)O)N2C(=O)[C@@H](NC(=O)CCC[C@@H](N)C(=O)O)[C@H]2SC1
inactive: outcome [1] | outcome [3] | Potency [4] | Potency [5] | Potency [6] | outcome [9]

C[CH2][Hg][S]c1ccccc1C(=O)O
inactive: outcome [3]
active: Potency [2] 1.41 µM | Potency [12] 15.8 µM | Potency [7] 3.16 µM | Potency [8] 3.66 µM | Potency [11] 2.31 µM
